Measured values published in PubChem BioAssay (NCI).
Compounds without any hit were thinned out: in the full panel of roughly 83,000, 20% have a hit.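 How to read the values: 0–100, growth inhibition (40 = 60% inhibited); 0, no net growth; -100 to 0, cell death (-40 = 40% of starting cells died; -100 = all dead).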 A number with no mark means an inactive call. Active and inactive are the calls of the source. The calls were made as follows: active = growth percent below 10; inactive = the rest.

test system: SK-MEL-28 melanoma; assay: NCI-60 one-dose screen, 48 h (100 = growth as untreated, 0 = no growth, -100 = all killed); conditions: 10 µM unless noted

Structure (SMILES)	growth
O=NN1CCCc2cccc(O)c21	67.2%
Fc1ccc2c(c1)c(-c1nc(-c3c[nH]c4ncccc34)cs1)cn2CCN1CCOCC1	75.8%
CC(=O)Nc1nc2c(s1)CC[C@@]1(C)C2=CC[C@H]2[C@@H]3CC[C@H](O)[C@@]3(C)CC[C@@H]21	56.4%
CN(C)CC(C(=O)Cc1ccccc1)c1ccccc1 (configuration not stated)	96.5%
CCOC(=O)[C@@H](C)C[C@H](Cc1ccccc1)NC(=O)c1csc([C@@H](C[C@H](C(C)C)N(C)C(=O)[C@H](CCC(C)C)NC(=O)[C@H]2CCCCN2C)OC(C)=O)n1	64.8%
CCCCCCCCCCCCCCCCCC1OC[C@H](COC(=O)O[C@@H](C(=O)O[C@H]2C[C@@]3(O)[C@@H](OC(=O)c4ccccc4)[C@@H]4[C@]5(OC(C)=O)CO[C@@H]5C[C@H](O)[C@@]4(C)C(=O)[C@H](OC(C)=O)C(=C2C)C3(C)C)[C@@H](NC(=O)c2ccccc2)c2ccccc2)O1 (some centres not stated)	55.9%
c1cnc2[nH]cc(-c3csc(-c4cn(CCCCN5CCCCC5)c5ccccc45)n3)c2c1	83%
C=C1C[C@](OC)([C@H](O)C(=O)N[C@@H](OC)[C@@H]2C[C@@H](O)C(C)(C)[C@@H](C[C@@H](COC)OC)O2)O[C@H](C)[C@@H]1C	-100% (active)
O=C(Nc1ccc(O)cc1)C(Cl)(Cl)Cl	107%
Cc1c(NS(=O)(=O)c2ccccc2)ccc([N+](=O)[O-])c1Cl	70.5%
CCCCN1CCCC[C@@H]1C(=O)N[C@H](C(=O)N(C)[C@H](C[C@@H](OC(C)=O)c1nc(C(=O)NC2CCC(C(=O)OC)CC2)cs1)C(C)C)C(C)C (some centres not stated)	72.1%
Cn1cc(-c2csc(-c3cn(CCCCN4CCCCC4)c4ccc(F)cc34)n2)c2cccnc21	-78.2% (active)
CC1=C(CN)C2=C(C)C3(CC3)[C@@](C)(O)C(=O)C2=C1	94.8%
CC(=O)O[C@H]1C(=O)[C@@]2(C)[C@H]([C@H](OC(=O)c3ccccc3)[C@]3(O)C[C@H](OC(=O)[C@H](OC(=O)OC[C@H]4COC(C)(C)O4)[C@@H](NC(=O)c4ccccc4)c4ccccc4)C(C)=C1C3(C)C)[C@]1(OC(C)=O)CO[C@@H]1C[C@@H]2O	49.7%
Cn1cc(-c2csc(-c3cn(CCN4CCOCC4)c4ccc(F)cc34)n2)c2cccnc21	40.5%
Brc1ccc2c(c1)c(-c1nc(-c3c[nH]c4ncccc34)cs1)cn2CCN1CCOCC1	94.5%
COC(=O)[C@@H](C)C[C@H](Cc1ccccc1)NC(=O)c1csc([C@@H](C[C@H](C(C)C)N(C)C(=O)[C@@H](NC(=O)[C@H]2CCCCN2C)C2CCCCC2)OC(C)=O)n1	38%
CC(=O)OC1CCC2(C)C(CCC3C2CC(=O)C2(C)C3CC(Sc3ccc(N(CCCl)CCCl)cc3)C2C(C)=O)C1 (configuration not stated)	99.8%
COc1ccc(S(=O)(=O)N(Cc2ccc3c(c2)C=CC(C)(C)O3)c2ccccc2)cc1OC	67.9%

Structure (SMILES)	growth
CC[C@H](C)[C@H](NC(=O)[C@H]1CCCCN1C)C(=O)N(C)[C@H](CC(=O)c1nc(C(=O)N[C@@H](Cc2ccccc2)C[C@H](C)C(=O)O)cs1)C(C)C	81.3%
COC(=O)[C@@H](C)C[C@H](Cc1ccccc1)NC(=O)c1csc([C@@H](C[C@H](C(C)C)N(C)C(=O)[C@@H](NC(=O)C23CC(NC(C)=O)(C2)C3)C2CC2)OC(C)=O)n1	61.3%
O=C1CC2(CC3(Cl)C(Cl)=C(Cl)C2(Cl)C3(Cl)Cl)C(=O)O1 (configuration not stated)	112%
C[n+]1c(/C=C/c2ccc(N(CCCl)CCCl)cc2)sc2ccccc21	81.4%
CC[C@H](C)[C@H](NC(=O)NC(C)(C)C)C(=O)N(C)[C@H](C[C@@H](OC(C)=O)c1nc(C(=O)N[C@@H](Cc2ccccc2)C[C@H](C)C(=O)OC)cs1)C(C)C	53.2%
CCCCCCCC[N+](C)(CCCCCCCC)CCCCCCCC	-100% (active)
CC(=O)O[C@H]1C(=O)[C@@]2(C)[C@H]([C@H](OC(=O)c3ccccc3)[C@]3(O)C[C@H](OC(=O)[C@H](OC(=O)OC[C@@H]4COC(C)(C)O4)[C@@H](NC(=O)c4ccccc4)c4ccccc4)C(C)=C1C3(C)C)[C@]1(OC(C)=O)CO[C@@H]1C[C@@H]2O	52%
CC(=O)O[C@H]1C(=O)[C@@]2(C)[C@H]([C@H](OC(=O)c3ccccc3)[C@]3(O)C[C@H](OC(=O)[C@H](OC(=O)OCC4COC(C)(C)O4)[C@@H](NC(=O)c4ccccc4)c4ccccc4)C(C)=C1C3(C)C)[C@]1(OC(C)=O)CO[C@@H]1C[C@@H]2O (some centres not stated)	43.8%
CC[C@H](C)[C@H](NC(=O)C12CC(NC(C)=O)(C1)C2)C(=O)N(C)[C@H](C[C@@H](OC(C)=O)c1nc(C(=O)N[C@@H](Cc2ccccc2)C[C@H](C)C(=O)OC)cs1)C(C)C	61%
CCn1cnc2c(Nc3cccc(Cl)c3)nc(N[C@@H]3CCCC[C@@H]3N)nc21	22.8%
O=C(O)C1C(C(=O)O)C2(Cl)C(Cl)=C(Cl)C1(Cl)C2(Cl)Cl.[Hg] (configuration not stated)	96.7%
CC[C@H](C)[C@H](NC(=O)[C@H]1CCCCN1C)C(=O)N(C)[C@H](C[C@@H](OC(C)=O)c1nc(C(=O)N[C@@H](Cc2ccccc2)C[C@H](C)C(=O)OC)cs1)C(C)C	53.6%
CN1C(=O)C(=Cc2cn(CCCCCCn3c4ccccc4c(=O)c4ccccc43)c3ccccc23)C(=O)N(C)C1=O	98%
CC(C)(C)C(=O)OCOP(=O)(OCOC(=O)C(C)(C)C)C1CCCN(O)C1=O (configuration not stated)	-23.8% (active)
COC(=O)[C@@H](C)C[C@H](Cc1ccc2ccccc2c1)NC(=O)c1csc([C@@H](C[C@H](C(C)C)N(C)C(=O)[C@@H](NC(=O)[C@H]2CCCCN2C)C(C)C)OC(C)=O)n1	68.6%
C=C1C(=O)O[C@H]2[C@H]1CC/C(COC(=O)C(=O)c1cn(Cc3ccccc3)c3ccccc13)=C\CC[C@@]1(C)O[C@@H]21	-47.1% (active)
CN(CCCCN(C)CCOS(C)(=O)=O)CCOS(C)(=O)=O	95.1%
NC(=O)CNc1ccc([As]=[As]c2ccc(NCC(N)=O)cc2)cc1 (configuration not stated)	74.6%
